Experimental data published in PubChem BioAssay AID1159580 (chemical genetic matrix, 2015).
About 2,000 (36%) of roughly 5,500 compounds were called active. Not shown: some 18% with an inconclusive outcome. Cut-off read from the data, not from the text of the source: active = normalized growth mostly below about 0.91 (no sharp cut-off); inconclusive = no clear call, values can overlap the other calls; inactive = mostly above about 0.92. The list shows a part of the results.

Test: chemical genetic growth profiling, strain panel (AID 1159580);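 note: tested at 20 µM; growth read once vehicle control cultures reached saturation at 30 °C; 1 = growth at the plate median or of vehicle wells; lower values mean less growth of the strain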
Conditions: S. cerevisiae deletion strains, growth OD

Measured: normalized growth

OC(CN1CCC(Cc2ccc(F)cc2)CC1)c1ccc(Cl)cc1 (centres undefined)
inactive: locus YAL040C, strain CLN3, active compounds read low 0.991 | locus YCL061C, strain MRC1 (second series), active compounds read low 0.997 | locus YDR150W, strain NUM1, active compounds read low 0.999 | locus YDR363W, strain ESC2, active compounds read low 1.05 | locus YER002W, strain NOP16, active compounds read low 1.03 | locus YGR229C, strain SMI1, active compounds read low 1.07 | locus YJR075W, strain HOC1, active compounds read low 1.01 | locus YMR263W, strain SAP30, active compounds read low 0.992 | locus YNL128W, strain TEP1, active compounds read low 1.01 | locus YNL175C, strain NOP13, active compounds read low 1 | locus YNL197C, strain WHI3, active compounds read low 1.01 | locus YNL224C, strain SQS1, active compounds read low 1 | locus YOR083W, strain WHI5 (second series), active compounds read low 1.05 | locus YPL055C, strain LGE1, active compounds read low 1.01
